Experimental data: PubChem BioAssay (NCATS)
A number with no mark means an inactive call. Calls follow the shape of the dose curve; as a rule, active = well fitted curve in the direction sought with a large enough effect; inconclusive = small, poorly fitted or top-dose-only effect, or effect the other way, or another doubt; inactive = no such curve, though single readings can be large or run the other way.

Assay: qHTS of Nrf2 Activators: LOPAC Validation (AID 624149); also: 0% is about no effect
Conditions: Nrf2/ARE reporter cell assay; series mostly up to 46.1 µM; activation: at the top concentration
Description: Many diseases have some form of oxidative stress injury and ties to inflammation, causing a host of problems for the patient. The antioxidant response element (ARE) plays an important role in alleviating the harmful effects of oxidative stress. The antioxidant response element (ARE) is a transcriptional regulatory element involved in the activation of genes coding for a number of antioxidant proteins and detoxifying enzymes. These enzymes work in concert to protect tissues from oxidative insults and chemical toxicities in human hepatocytes and immune cells. The protective effects of ARE activation are primarily triggered through Nrf2 (NF-E2-related factor) binding to and activating AREs. It is known that Nrf2 controls the production of over 250 antioxidant and detoxification proteins (Hu et al., 2006), thereby protecting tissues by increasing cellular antioxidant content and suppressing inflammatory signaling pathways. The transcription factor Nrf2 is a central link between oxidative chemicals, such as phenolic antioxidants and electrophilic compounds, and the activation of ARE. Nrf2 levels are constitutively low as a consequence of its interaction with Keap1, which targets its degradation (Zipper and Mulcahy, 2002). Electrophiles react with key cysteine residues in Keap1, releasing Nrf2 and allowing its translocation to the nucleus. Once within the nucleus, Nrf2 complexes with coactivators such as p300, and binds to the AREs to induce gene transcription of cytoprotective enzymes, resulting in the prevention of toxicity. Activation of Nrf2 protects tissues by increasing cellular antioxidant content and suppressing inflammatory signaling pathways. Identifying novel and potent Nrf2 activators by using the AREc32 cell line to detect ARE activation by small molecules will lead to the identification and development of probes to study protective pathways in multiple tissues. These specific probes are essential to study the ARE pathway, and eventually to determine whether this pathway does activate genes that could protect against a host of diseases, including cardiovascular diseases, obesity, diabetes, Alzheimer's, and Parkinson's disease.
This project's aim is to identify novel and potent Nrf2 activators by using the AREc32 cell line to detect ARE activation by small molecules, which will lead to the identification and development of probes to study the ARE pathway.
NIH Chemical Genomics Center [NCGC]
NIH Molecular Libraries Probe Centers Network [MLPCN]
Assay Submitter (PI): Curtis Klaassen, University of Kansas Medical Center
5 uL of 1000 cells/well of AREc32_Fluc cells are seeded into 1536-well plate in OPTI-MEM medium with 5% FBS. The plates are incubated overnight at 37 deg C with 5% CO2. Then through pin tool transfer, 23 nL of compounds are added to each well before a 24 hr incubation at 37 deg C with 5% CO2. After the addition of 2.5 uL of Steady-Glo. the plates are kept at RT for 30 min, before they are read on the ViewLux

| Structure (SMILES) | activation |
| --- | --- |
| CN(C)c1cc2c(Nc3ccc4c(cnn4Cc4ccccc4)c3)ncnc2cn1 | 1.15% |
| O=[N+]([O-])c1ccc(-c2nc(-c3ccc(F)cc3)c(-c3ccncc3)[nH]2)cc1 | 0.287% |
| N[C@@H](Cn1ccc(=O)c(O)c1)C(=O)O | 0.865% |
| O=C1NC(c2cccc([N+](=O)[O-])c2)=CCN1c1ccccc1O | 9.14% |
| Cc1nn(-c2ccccc2)c(C)c1/C=N/N1CCN(Cc2ccccc2)CC1 | -1.57% |
| Clc1ccc2c(c1)N=C(N1CCNCC1)c1ccccc1N2 | -1.16% |
| COC(=O)C1=CO[C@@H](O)[C@@H]2C(CO)=CC[C@H]12 | -2.03% |
| Brc1ccc([C@H]2CN3CCSC3=N2)cc1 | -0.259% |
| COc1cccc2c1[C@@H]1CN(CCCCn3c(=O)[nH]c4c(sc5ncc(-c6ccccc6)nc54)c3=O)C[C@@H]1CO2 | 5.36% |
| O=C1NC(=O)/C(=C/c2ccc3c(c2)OC(F)(F)O3)S1 | 16.3% |
| COc1ccccc1N1CCN(CCN2C(=O)CC3(CCCC3)CC2=O)CC1 | -2.04% |
| C[N+](C)(C)CCO | 0.908% |
| NC(N)=NCCCCN=C(N)N | -2.07% |
| CCN(CC)CCNC(=O)c1ccc(NS(C)(=O)=O)cc1 | -2.37% |
| Nc1ncnc2n[nH]c(Nc3ccc(F)cc3)c12 | -2.24% |
| CC(C)N(CCC(=O)c1ccc2ccccc2c1)Cc1ccccc1 | -1.91% |
| Cn1cnc2c(NCc3ccccc3)nc(NCCO)nc21 | -2.01% |
